Inconclusive results are not listed. The source made the active and inactive calls. The call rests on the fitted dose curve.
On the % scale 0 is the no-effect control and ±100 the full control effect.

Sequence of Atrial natriuretic peptide receptor 1 (Homo sapiens) (P16066 whole entry, looked up): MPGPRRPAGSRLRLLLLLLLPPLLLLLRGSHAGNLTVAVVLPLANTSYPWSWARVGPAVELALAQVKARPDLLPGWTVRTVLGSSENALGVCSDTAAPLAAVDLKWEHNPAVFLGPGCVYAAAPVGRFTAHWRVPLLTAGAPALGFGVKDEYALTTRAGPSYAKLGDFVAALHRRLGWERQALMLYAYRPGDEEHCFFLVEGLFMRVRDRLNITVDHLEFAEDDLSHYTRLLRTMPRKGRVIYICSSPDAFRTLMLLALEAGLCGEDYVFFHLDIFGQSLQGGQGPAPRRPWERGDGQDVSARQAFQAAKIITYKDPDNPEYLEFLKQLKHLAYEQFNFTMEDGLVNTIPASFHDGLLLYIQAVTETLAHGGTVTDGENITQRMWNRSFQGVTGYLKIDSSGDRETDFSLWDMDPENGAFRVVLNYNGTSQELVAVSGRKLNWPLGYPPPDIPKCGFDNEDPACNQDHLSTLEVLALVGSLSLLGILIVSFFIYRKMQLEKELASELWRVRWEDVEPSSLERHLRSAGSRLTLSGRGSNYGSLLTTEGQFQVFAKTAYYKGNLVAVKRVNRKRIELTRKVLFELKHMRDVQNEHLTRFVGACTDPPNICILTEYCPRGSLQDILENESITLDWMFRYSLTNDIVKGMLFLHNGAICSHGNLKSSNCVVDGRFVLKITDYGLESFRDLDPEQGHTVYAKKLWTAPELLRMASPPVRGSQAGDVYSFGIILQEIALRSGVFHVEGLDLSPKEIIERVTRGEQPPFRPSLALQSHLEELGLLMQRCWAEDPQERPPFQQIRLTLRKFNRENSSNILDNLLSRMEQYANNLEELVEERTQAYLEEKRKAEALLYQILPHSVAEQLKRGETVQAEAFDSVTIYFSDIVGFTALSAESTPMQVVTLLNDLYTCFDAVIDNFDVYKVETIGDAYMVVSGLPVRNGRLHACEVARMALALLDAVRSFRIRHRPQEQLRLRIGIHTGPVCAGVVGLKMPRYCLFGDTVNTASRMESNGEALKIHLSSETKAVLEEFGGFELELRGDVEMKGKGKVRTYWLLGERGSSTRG

This assay concerns the target Atrial natriuretic peptide receptor 1 (Homo sapiens) (UniProt P16066). The experiment in a line: Natriuretic polypeptide receptor (hNpr1) antagonism - Pilot CMLD screen (AID 1347052).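 Further: HEK293 cells with hNpr1 stimulated by hNppA peptide at 0.1 nM; cGMP level read as GloSensor luciferase luminescence after agonist stimulation.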 To be noted: HEK293 hNpr1 GloSensor cGMP luminescence, ANP-stimulated; series mostly up to 9.22 µM; activity change, negative = inhibition: at the top concentration.
Take `CCCCCCCC1=Cc2ccccc2C(C(C(=O)OC)C(=O)OC)N1C(=O)OC` (centres undefined): the “activity change, negative = inhibition” value was -4.8% (inactive).
Turning to `C[C@@H]1CC2CCCC2[C@]2(O1)C(=O)Nc1ccccc12` (some centres undefined), the “activity change, negative = inhibition” value is 0.414% (inactive).
`COCOc1c2c(c(OCOC)c3c(OCOC)cccc13)C(=NNS(=O)(=O)c1ccc(C)cc1)C1=C2CCCC1`: the “activity change, negative = inhibition” value was 0.527% (inactive).
For the molecule `COc1ccc2c(c1)[C@@]1(OCCC=C[C@@H]1C)C(=O)N2Cc1ccc(F)cc1`, the “activity change, negative = inhibition” value was 1% (inactive).
In the case of `COC1=C[C@H](C(=O)NCc2ccccn2)[C@@]2(C)Cc3ccccc3[C@@H]2CC1=O`, the “activity change, negative = inhibition” value was 6.72% (inactive).
With `CC(C)=CCCC(C)=CCN1C(=O)[C@@]2(C[C@@H](C)C[C@@H](C)O2)c2ccccc21` the figure was 1.25% (inactive).
For `CCOC(=O)C1(C(=O)OCC)CC2=C(C=CC3=C(C=C2)CC(C(=O)OCC)(C(=O)OCC)C3)C1`, the “activity change, negative = inhibition” value was 1.15% (inactive).
For `COc1ccc2c(c1)[C@@H](NC(=O)C(F)(F)F)C1CCCCC21c1ccccc1` (some centres undefined) the value was 0.414% (inactive).
With `CC(Nc1oc(-c2ccccc2)nc1-c1ccccc1)c1ccccc1` (centres undefined) the figure was -0.127% (inactive).
For `CC1=C[C@@H](C)O[C@@]2(C1)C(=O)Nc1cccc(Br)c12` the value was -2.09% (inactive); for `C[C@@H]1C[C@H]2[C@@H](C)C(=O)N3[C@@H](C[C@@H](C)[C@@H]3c3ccccc3)[C@@H](C)C(=O)N2[C@H]1c1ccccc1`, 10% (inactive).
Take `COc1ccc(-c2nc3c(c4c2C[C@H](c2ccccc2)OC4)CN(S(=O)(=O)c2ccc(NC(C)=O)cc2)CC3)c(C)c1`: the “activity change, negative = inhibition” value was 0.47% (inactive).
On to `CC1(OC(=O)C2CCCC2)C(=O)C=C2C=C(c3ccc(C#N)cc3)OC=C2C1=O` (centres undefined), for which the “activity change, negative = inhibition” value is 2.14% (inactive).
In the case of `COCC=CC1=CC2=CC(=O)C(C)(OC(=O)c3cnc4ccccc4n3)C(=O)C2=CN1CC(C)C` (centres undefined), the “activity change, negative = inhibition” value is 1.47% (inactive).

The values above are taken from PubChem BioAssay (NCATS).
